Results filed as inconclusive are left out. Values without a mark were called inactive. Activity calls are given as the source filed them. The call rests on the fitted dose curve; in most records, active means well fitted cell-killing curve with a large enough effect in the repeat runs; inconclusive means weak or mixed curves, or effect the other way; inactive means no such curve, though single readings can be large or run the other way.
Assay: Caspase-3/7 induction in CHO-K1 cells by small molecules, qHTS cell viability counter screen (AID 1346979); further: nearly all actives have a fitted effect of over 35% in size
Conditions: CellTiter-Fluor fluorescence, 17 h; series mostly up to 92.4 µM; activity change, negative = cytotoxicity: at the top concentration
From the text: National Center for Advancing Translational Sciences [NCATS]
NIH Chemical Genomics Center [NCGC]
U.S. Environmental Protection Agency [EPA]
National Institutes of Environmental Health Sciences [NIEHS]
National Toxicology Program [NTP]
U.S. Food and Drug Administration [FDA]
Apoptosis is a process of programmed cell death and plays a central role in the development of multicellular organisms. It is a highly regulated process and induces cell death by activating caspases, which are the members of cysteine aspartic acid-specific protease (caspase) family. Caspases involved in apoptosis are classified by their mechanism of action as initiator caspases (caspase-2, -8, -9 and -10) and executioner caspases (caspase-3, -6, and -7). Inhibition of apoptosis results in number of cancers, autoimmune diseases, inflammatory diseases and viral infection. To identify small molecule compounds that induce apoptosis, a homogeneous, luminescent Caspase-Glo 3/7 assay was used. Wild type CHO-K1 cells were used to screen Tox21 libraries for identifying caspase-3/7 activity inducers. Also cytotoxicity of the compounds was tested in parallel by measuring the cell viability using CellTiter-Fluor assay system in the same wells.
Tox21 Assay Protocol Summary:
CHO-K1 cells were dispensed at 1,500 per well in 5uL of culture medium into white solid bottom 1536-well plates (Corning Life Sciences, Corning, NY) using a Multidrop Combi (Thermo Scientific, Waltham, MA) dispenser. The assay plates were incubated at 37 C and 5% CO2 for 5hr, and then 23nL of compounds dissolved in DMSO and positive control were transferred using a Pintool station (Wako, San Diego, CA). The assay plates were incubated at 37C and 5% CO2 for 17hr. For cytotoxicity read, after 16hr incubation at 37C, 1uL CellTiter-Fluor reagent (Promega Corporation, Madison, WI) was added to each well of the assay plates using Flying Reagent Dispenser (FRD, Aurora Discovery, San Diego, CA). After 1hr incubation at 37C and 5% CO2, the fluorescence signal was quantified using a ViewLux plate reader (PerkinElmer, Shelton, CT).
On the % scale 0 is the no-effect control and ±100 the full control effect; potency means the concentration at half of the fitted maximal effect.

Row | Compound | activity change, negative = cytotoxicity | Potency
1 | CCOC(=O)Cc1cccc2ccccc12 | -1.9% | 
2 | CC(=O)c1ccc2c(c1)N(CCCN1CCC(CCO)CC1)c1ccccc1S2 |  | 29.8 µM (active)
3 | C=C(C)C(=O)OCC | 9.85% | 
4 | COc1ccc(C)cc1[N+](=O)[O-] | -1.29% | 
5 | CCCCOC(=O)CCCCCCCC(=O)OCCCC | 7.82% | 
6 | COc1cc(Cl)ccc1Oc1ccc(Cl)cc1Cl | 3.31% | 
7 | c1ccc(-c2ccccn2)nc1 | -10.6% | 
8 | CN(C)CCOC(c1ccccc1)c1ccc(Br)cc1 (stereo not given) | -14.9% [at 42.5 µM] | 
9 | CCCCC | -10.4% | 
10 | C/C(=C(\CCOP(=O)(O)O)SC(=O)c1ccccc1)N(C=O)Cc1cnc(C)nc1N | 2.5% [at 8.39 µM] | 
11 | C#Cc1cccc(Nc2ncnc3cc(OCCOC)c(OCCOC)cc23)c1 |  | 6.68 µM (active)
12 | Cc1nn(C)c(Oc2ccccc2)c1/C=N/OCc1ccc(C(=O)OC(C)(C)C)cc1 |  | 0.0154 µM (active)
13 | Brc1c2ccccc2c(Br)c2ccccc12 | 14.3% [at 8.39 µM] | 
14 | O=C(OCCCCCCOC(=O)c1ccccc1)c1ccccc1 | 5.16% | 
15 | O=C(O)c1ccc(S(=O)(=O)O)cc1C(=O)O | -0.675% | 
16 | CCC(=O)O[C@]1(C(=O)CCl)[C@@H](C)C[C@H]2[C@@H]3CCC4=CC(=O)C=C[C@]4(C)[C@@]3(F)[C@@H](O)C[C@@]21C | -7.12% [at 42.5 µM] | 
17 | CN(C)CCN(Cc1ccccc1)c1ccccn1 | 0.54% [at 42.5 µM] | 
18 | CCOC(=O)c1cccnc1 | 13.4% [at 42.5 µM] | 
19 | C[C@@H]1C[C@H]2O[C@@]3(O[C@@H]2C(C)(C)O)[C@H](O)[C@@]2(C)[C@@H]4CC[C@H]5C(C)(C)[C@@H](O[C@@H]6OC[C@@H](O)[C@H](O)[C@H]6O)CC[C@@]56C[C@@]46CC[C@]2(C)[C@@H]13 | -0.505% [at 42.5 µM] | 
20 | Cc1oc2c(NC(=O)c3c(Cl)cccc3Cl)cccc2c1C(C)(C)O |  | 61.1 µM (active)

Row | Compound | activity change, negative = cytotoxicity | Potency
21 | O=[N+]([O-])c1cccc(S(=O)(=O)O)c1 | 13.9% | 
22 | Cc1cccc(C)c1NC(=O)CN(CC(=O)O)CC(=O)O | 10.8% [at 42.5 µM] | 
23 | CCC(C)(C)CC | 3.19% | 
24 | CC(=O)c1cccc([N+](=O)[O-])c1 | 8.91% | 
25 | CCCCc1nc2cccnc2n1Cc1ccc(-c2ccccc2-c2nnn[nH]2)cc1 |  | 48.6 µM (active)
26 | O[C@@H](COc1cccc2ncccc12)CN1CCN(C2c3ccccc3[C@@H]3[C@H](c4ccccc42)C3(F)F)CC1 (stereo not given in full) |  | 16.8 µM (active)
27 | Nc1c(CC(=O)O)cccc1C(=O)c1ccc(Br)cc1 | -0.381% [at 42.5 µM] | 
28 | Cc1cc(N)c2cc(NC(=O)Nc3ccc4nc(C)cc(N)c4c3)ccc2n1 | -0.688% [at 42.5 µM] | 
29 | CN1CCN(C(c2ccccc2)c2ccccc2)CC1 | -6.89% [at 42.5 µM] | 
30 | O=S(c1cc(Cl)cc(Cl)c1O)c1cc(Cl)cc(Cl)c1O | 6.11% [at 42.5 µM] | 
31 | O=C(O)c1nc(Cl)c(Cl)c(Cl)c1Cl | 0.0033% | 
32 | NCC(=O)O | 7.68% [at 19 µM] | 
33 | Cc1cc(C(=O)O)ccc1[N+](=O)[O-] | -8.63% | 
34 | CCCCCCCCCOS(=O)(=O)O | 4.62% | 
35 | Nc1cccc([N+](=O)[O-])c1 | -1.54% | 
36 | O=CC1CC=CCC1 (stereo not given) | -0.555% | 
37 | NC(=O)C(c1ccccc1)(c1ccccc1)[C@@H]1CCN(CCc2ccc3c(c2)CCO3)C1 | -1.52% [at 42.5 µM] | 
38 | CCCCC(CC)COC(=O)CCCCCCCCC(=O)OCC(CC)CCCC (stereo not given) | -0.279% | 
39 | ClCCOCCOCCCl | 8.75% | 
40 | CC(C)Cc1ccc(C(C)C(=O)OCc2ccccn2)cc1 (stereo not given) | 4.57% [at 42.5 µM] | 
